Screening data deposited in PubChem by several laboratories.
Sampled rows, rich in hits. Any-hit rate of the full collection: about 4.1%.
aSyn 5UTR inh: MLPCN primary screen, SNCA 5' untranslated region; AID 1813, 2009; actives 0.82% (n = 300,000); alpha-synuclein 5'UTR reporter, inhibitor activity; inhibition, % (tested at 7.5 µM); in the data active means inhibition above about 60%;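 further: H4 neuroglioblastoma cells stably carrying SNCA 5'UTR luciferase fusion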
697 NFkB inh: inhibitors of PMA/ionomycin-induced NF-kB reporter, 697 cells, primary screen, B-cell NF-kB inhibitor project, cell-based, luminescence, uHTS | 697 B-cell NF-kB luciferase reporter, 16 h | inhibition, % at 4 µM | AID 435022, 2010 | actives 0.33% (n = 330,000); in the data active means inhibition above about 35%
KLF5 inhibitor: KLF5 expression inhibitors, primary screen, DLD-1 cells, luminescence | actives 0.23% (n = 290,000) | inhibition, % at 5 µM | DLD-1 KLF5 promoter-luciferase reporter | AID 1700, 2009;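 active means inhibition above a per-plate limit of that plate's mean compound inhibition plus 3 SD, cut at about 60% in these data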;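 further: higher means less KLF5 promoter-driven luciferase light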
Jurkat NFkB inh: inhibitors of induced NF-kB luciferase reporter, primary screen, TCR NF-kB activation inhibitor project, cell-based, luminescence, uHTS; Jurkat, PMA/ionomycin-induced NF-kB luciferase reporter; inhibition, % at 4 µM; actives 0.53% (n = 330,000); AID 435003, 2010; in the data active means inhibition above about 50%
Gli-Sufu antag: Gli-Sufu pathway antagonists, primary screen, luciferase luminescence, Sufu-KO-LIGHT cells, uHTS | Sufu-KO-LIGHT fibroblasts, Gli luciferase reporter luminescence | actives 0.74% (n = 340,000) | AID 588413, 2011 | inhibition, % at 5 µM;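 active means inhibition above about 55%, limit read from the data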
Mdm2-MdmX inh: inhibitors of human Mdm2-MdmX association, primary screen, cell-based, luminescence, split luciferase, SaOS-2, uHTS; Protein Mdm4 (Homo sapiens) + E3 ubiquitin-protein ligase Mdm2 (Homo sapiens), …; SaOS-2 split-luciferase Mdm2/MdmX complementation; inhibition, % at 8 µM; actives 3% (n = 330,000); AID 485346, 2010;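 active means inhibition of at least 50% at 8 µM in the primary screen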
Mdm2 MdmX conf: Mdm2-MdmX complex disruptors, retested hits, confirmation, luminescence, single concentration. shares compounds with Mdm2-MdmX inh. Mdm2-MdmX binding, luminescent assay. inhibition, % at 8 µM. actives 55% (n = 10,000). AID 489028, 2010; in the data active means inhibition above about 40%
Full FLuc ctr: full-length luciferase signal inhibition, confirmation, counter-screen for Mdm2/MdmX interaction inhibitor project, cell-based, single concentration, SaOS-2 | SaOS-2 full-length luciferase counterscreen, luminescence | inhibition, % at 8 µM | actives 77% (n = 6,200) | shares compounds with Mdm2-MdmX inh;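 active means mean inhibition at 8 µM reaching about 37%, which flags the compound as non-specific, limit read from the data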;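 further: p53-null SaOS-2 cells with luciferase driven by a doxycycline-inducible promoter; compound on cells about two nights before reading with doxycycline added after day one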
Large screens that a line does not name were inactive (follow-up assays come after a bar, where shown).

CC(=O)NC(CCCN1C(=O)c2ccccc2C1=O)c1nnn(C)n1 (stereo not given)	none
COc1cc(/C=C/[N+](=O)[O-])ccc1OC(=O)c1cc2ccccc2oc1=O	Mdm2-MdmX inh 50.8 | Mdm2 MdmX conf inactive
N/C(Cc1ccc(Cl)cc1)=N\OC(=O)c1cccc2ccccc12	Mdm2-MdmX inh 99 | Mdm2 MdmX conf 76 | Full FLuc ctr 39
CC(C)c1ccc(OCC(=O)NCc2ccccc2)cc1	none
Cc1cc(-c2csc(NC(=O)c3cc4ccccc4o3)n2)c(C)n1C	none
Nc1nonc1-n1nnc(C(=O)N/N=C/c2ccc(F)cc2)c1-c1ccc2c(c1)OCO2	Mdm2-MdmX inh 59 | Mdm2 MdmX conf inactive
CCOC(=O)c1sc(NC(=O)c2cncc(Br)c2)nc1C	none (no result: 697 NFkB inh, Jurkat NFkB inh, Gli-Sufu antag, Mdm2-MdmX inh)
Cc1c(N2C(=O)CSC2c2ccco2)c(=O)n(-c2ccccc2)n1C (stereo not given)	none
CCCCCc1ccc(OCCCC[n+]2ccccc2)c(CCCCC)c1	Gli-Sufu antag 83, Mdm2-MdmX inh 87 | Mdm2 MdmX conf 77 | Full FLuc ctr inactive
COc1ccc(-c2csc(NC(=O)CSc3nc(C)nc4sc(C(=O)O)c(C)c34)n2)cc1	none
O=C(O)c1ccc(NC2=C(Cl)C(=O)c3ccccc3C2=O)cc1	Mdm2-MdmX inh 100.3 | Mdm2 MdmX conf 91.2 | Full FLuc ctr 53.0
CC(Oc1ccccc1)C(=O)Nc1nc(-c2ccccn2)cs1 (stereo not given)	Mdm2-MdmX inh 74 (no result: aSyn 5UTR inh, KLF5 inhibitor) | Mdm2 MdmX conf 75 | Full FLuc ctr 43
Cc1ccc(C(=O)c2sc(Nc3ccccc3)c(C#N)c2N)cc1	none
O=C(CCCN1C(=O)/C(=C/c2cccs2)SC1=S)Nc1cccc(O)c1	Mdm2-MdmX inh 89 | Mdm2 MdmX conf 80 | Full FLuc ctr 73
CN(C)CCCN(C(=O)CCS(=O)(=O)c1ccccc1)c1nc2cc3c(cc2s1)OCO3	Mdm2-MdmX inh 66.0 | Mdm2 MdmX conf 60.6 | Full FLuc ctr 56.1
O=C(N/N=C1/CCCc2ccccc21)c1cc([N+](=O)[O-])cc([N+](=O)[O-])c1	Mdm2-MdmX inh 67 (no result: Gli-Sufu antag) | Mdm2 MdmX conf inactive | Full FLuc ctr 94
O=C(NCCc1cccs1)c1ccc(Cl)cc1	none
Cc1ccc(NC(=O)c2nc(S(=O)(=O)Cc3ccccc3)ncc2Cl)cc1	Mdm2-MdmX inh 82 | Mdm2 MdmX conf 63 | Full FLuc ctr 51
O=C(Nc1cccc([N+](=O)[O-])c1)c1ccc2ccccc2c1O	Mdm2-MdmX inh 77 | Mdm2 MdmX conf inactive
CC(=O)Nc1sc2c(c1C#N)CCC(C)C2 (stereo not given)	none
Cc1ccc(C(=O)Nc2nc(-c3ccccn3)cs2)s1	Mdm2-MdmX inh 58 (no result: aSyn 5UTR inh, KLF5 inhibitor) | Mdm2 MdmX conf 76 | Full FLuc ctr inactive
Cc1ccccc1Nc1nnc(SCC(=O)c2c(N)n(C3CC3)c(=O)[nH]c2=O)s1	none (no result: aSyn 5UTR inh, KLF5 inhibitor)
O=C(CCN1C(=O)/C(=C\c2ccc(F)cc2)SC1=S)Nc1ccccc1	none
CCOc1ccc(C(Nc2cccnc2)c2cc(Cl)c3cccnc3c2O)cc1 (stereo not given)	aSyn 5UTR inh 66.8, Mdm2-MdmX inh 64.5 | Mdm2 MdmX conf 64.5 | Full FLuc ctr 43.0
CCCCCCCCCC(=O)N[C@@H]1c2cc(OC)c(OC)cc2C[C@H]1OCc1ccccc1	Mdm2-MdmX inh 89 (no result: aSyn 5UTR inh, KLF5 inhibitor, Jurkat NFkB inh) | Mdm2 MdmX conf 69 | Full FLuc ctr inactive
CCN(CC)CCNC1=NCCn2c1cc1cc(OC)ccc12	Mdm2-MdmX inh 64 | Mdm2 MdmX conf 64 | Full FLuc ctr 68
COc1ccc(C(NC(C)=O)c2ccc3cccnc3c2O)c(OC)c1 (stereo not given)	aSyn 5UTR inh 83, Mdm2-MdmX inh 74 (no result: KLF5 inhibitor) | Mdm2 MdmX conf 71 | Full FLuc ctr inactive
O=C(CN1CCCCC1)NC(=O)NC1CCCC1	none
COC(=O)[C@]1(CC(C)C)N[C@H](c2ccc(-c3ccc(Cl)c(Cl)c3)cc2)[C@@H]2C(=O)N(C)C(=O)[C@@H]21	Mdm2-MdmX inh 57 (no result: KLF5 inhibitor) | Mdm2 MdmX conf inactive
CN1CCN(S(=O)(=O)c2ccc(Sc3nnnn3-c3ccccc3)c([N+](=O)[O-])c2)CC1	Mdm2-MdmX inh 88 | Mdm2 MdmX conf 77 | Full FLuc ctr 56
CCC(C)Sc1cc(-c2nc3cc(C)ccn3c2NC2CCCCC2)ccc1OC (stereo not given)	Mdm2-MdmX inh 84 (no result: aSyn 5UTR inh, KLF5 inhibitor) | Mdm2 MdmX conf inactive
CCOC(=O)C(C)/C(C)=N/NC(=O)c1cc2ccccc2cc1O (stereo not given)	aSyn 5UTR inh 62, Mdm2-MdmX inh 82 | Mdm2 MdmX conf 81 | Full FLuc ctr 56
Cc1cccc(-n2c(Cc3cc(=O)[nH]c(=O)[nH]3)nnc2SCC(=O)N2CCc3ccccc32)c1	none
CCc1ccc(OCC(O)CN2CCC(CN3C(=O)c4cccc5cccc(c45)C3=O)CC2)cc1 (stereo not given)	Mdm2-MdmX inh 77 | Mdm2 MdmX conf inactive | Full FLuc ctr 61
Cc1ccc(CN2C(=O)C(=O)c3cc(C)ccc32)cc1	Mdm2-MdmX inh 67 (no result: aSyn 5UTR inh, KLF5 inhibitor) | Mdm2 MdmX conf inactive
COc1ccc(CN(C)CC2CCCN(CCc3ccccc3C)C2)cc1O (stereo not given)	none
Cc1ccsc1CN(C)Cc1nc(C2CC2)no1	none
COc1ccc(C(=O)c2ccc(Cl)cc2)cc1	none
Cc1ccc(NC(=O)c2cc(S(=O)(=O)N(C)C)ccc2N2CCCC2)cc1F	Mdm2-MdmX inh 52.1 | Mdm2 MdmX conf inactive
Cc1ccc2nsnc2c1NC(=O)c1ccc(-c2cc(Cl)ccc2Cl)o1	Mdm2-MdmX inh 60.4 | Mdm2 MdmX conf inactive
Cc1ccc(NC(=O)C(=Cc2ccc(C(=O)O)cc2)C(=O)Nc2ccc(C)cc2C)c(C)c1	Mdm2-MdmX inh 100.4 | Mdm2 MdmX conf 99.0 | Full FLuc ctr 51.8
Cc1ccc(OCCCCN2CCCCC2)c(C)c1	none
CCn1cc(CN2CCC(n3nccc3NC(=O)CCOc3ccccc3)CC2)cn1	none
COc1cc(NC(=O)c2ccccc2)c(OC)cc1NC(=O)CSc1[nH]c(=O)cc(C)c1C#N	Mdm2-MdmX inh 84 | Mdm2 MdmX conf inactive
O=C(CN(c1ccccc1)S(=O)(=O)c1ccc(F)cc1)NCc1cccs1	none (no result: aSyn 5UTR inh, KLF5 inhibitor)
